# High-throughput results deposited in PubChem BioAssay by Sanford-Burnham Center for Chemical Genomics.
# Only some compounds are listed: those with a hit (about 4.1% of all), similar ones and a draw of the others.
# tim23-1 inh – growth inhibitors of tim23-1 mutant yeast, primary screen, luminescence, uHTS | S. cerevisiae tim23-1 growth, BacTiter-Glo luminescence, 24 h | inhibition, % at 20 µM | 330,000 compounds, 1.3% hits | AID 463212, 2010;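 active = growth inhibition of the mutant yeast at or above 50%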;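 also: temperature-sensitive mutant grown at 25 °C; plate controls were DMSO-treated mutant yeast for no effect and medium wells lacking yeast for full effect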
# tim10-1 inh – growth inhibitors of tim10-1 mutant yeast, primary screen, luminescence, uHTS. 330,000 compounds, 2.2% hits. S. cerevisiae tim10-1 ts strain growth, BacTiter-Glo, 24 h. inhibition, % at 20 µM;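 active = inhibition of at least 40%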;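 also: mutant grown at 25 °C; 0% = DMSO wells with yeast and 100% = wells holding no yeast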
# NALP3 yeast inh – NALP3 inflammasome inhibitors in reconstituted yeast, primary screen, luminescence, uHTS; Yeast reconstituted NLRP3/ASC/caspase-1, beta-gal luminescence, 24 h; inhibition, % at 10 µM; 330,000 compounds, 0.39% hits;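 active = inhibition of 50% or more; inactive = inhibition below 50%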;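 also: plate controls were induced DMSO wells for no effect and uninduced yeast grown without galactose for full effect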
# NALP1 inh – NALP1 inflammasome inhibitors in reconstituted yeast, colorimetric, S. cerevisiae, triplicate retest | S. cerevisiae NALP1/ASC/caspase-1 growth, X-gal OD620, 72 h | inhibition, % at 10 µM | 280,000 compounds, 0.61% hits | AID 2071, 2009; in the data active = inhibition mostly above about 24%, no sharp cut-off; inactive = mostly below about 32%
# TIM10 inh – growth inhibitors of isogenic TIM10 control yeast, primary screen, counter-screen for tim10-1 yeast inhibitor project, luminescence, uHTS; S. cerevisiae TIM10 strain growth, BacTiter-Glo luminescence, 24 h; inhibition, % at 10 µM; 330,000 compounds, 1.4% hits; AID 463195, 2010;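 active = inhibition of 40% or more at the single tested concentration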;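 also: wild-type TIM10 isogenic control strain grown at permissive 25 °C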
# tim10-1 confirm – growth inhibitors of tim10-1 mutant yeast, confirmation, single concentration, luminescence, S. cerevisiae. inhibition, % at 20 µM. 7,400 compounds, 56% hits. S. cerevisiae tim10-1 ts strain growth, BacTiter-Glo, 24 h. shares compounds with tim10-1 inh;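 active = inhibition of yeast growth at or above a set limit in either of two repeat tests at 20 µM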;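 also: tim10-1 mutant grown at permissive 25 °C to find synthetic lethal compounds; 0% = DMSO yeast wells and 100% = medium wells without yeast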
# * marks the source's active call; other numbers are inactive results; / = not tested or not shown.
SMILES,tim23-1 inh,tim10-1 inh,NALP3 yeast inh,NALP1 inh,TIM10 inh,tim10-1 confirm
O=C(CSc1nncs1)Nc1ccc(Cl)cc1C(F)(F)F,-1,-5,1,/,5,/
Cc1cc(Cl)cc(Cl)c1OCC(=O)NCc1ccco1,49,50*,22,24,35,40*
CCCCCCSC1=C(C#N)C(c2ccc(C)o2)CC(=O)N1 (stereo not given),32,41*,20,5,24,7
CCSC1=C(C#N)C(c2ccc(C)o2)CC(=O)N1 (stereo not given),41,4,-14,20,6,/
Cc1nc(SCc2nc3ccc(Cl)cc3[nH]2)c2oc3ccccc3c2n1,45,21,35,/,-1,/
COC(=O)/C(=C/c1cn(C(C)=O)c2ccccc12)[N+](=O)[O-],/,/,/,9,/,/
Cc1cc(=O)oc2cc(OC(=O)CCCCCN3C(=O)c4ccccc4C3=O)ccc12,40,49*,-2,14,26,43*
Cc1nc2ccccc2c2oc(C(=O)N3CC(C)CC(C)C3)cc12 (stereo not given),42,52*,5,12,5,-9
O=C(CN1CCCC(O)C1)N1c2ccccc2Sc2ccc(C(F)(F)F)cc21 (stereo not given),21,14,19,-28,14,/
Cc1cccn2c(=O)c3cc(C(=O)NC4CCCCC4)c(=N)n(Cc4ccc(F)cc4)c3nc12,21,42*,7,18,5,-9
CCCOC(=O)c1ccc(Oc2c(-c3ccc(OCC)cc3O)n[nH]c2C)cc1,25,41*,21,6,33,29
COc1cccc(/C=N/NC(=O)CSc2ccccc2C)c1OC,1,4,18,28,14,/
Cc1ccc(NC(=O)c2cc(C)n(-c3cccc(C)c3)c2C)cc1,43,16,18,7,34,/
CCc1cccc(C)c1NC(=S)NCCc1c(C)[nH]c2ccc(C)cc12,33,41*,15,46,15,26
Cc1csc(N/N=C/c2ccc(O)c([N+](=O)[O-])c2)n1,40,51*,-6,-12,30,33*
O=[N+]([O-])c1cccc(NC2=NCCC2)c1,9,8,-8,-15,8,/
CC(Sc1ccccc1)C(=O)NN=C1CCCCCCC1 (stereo not given),4,-2,-4,14,14,/
Cc1cccc(NC(=O)c2ccco2)c1C,-3,-22,-12,14,-9,/
Cc1ccc(-c2csc3ncnc(-n4nnc5ccccc54)c23)cc1C,38,42*,0,27,25,31*
COc1ccc(N2C(=O)CC(c3ccc([N+](=O)[O-])cc3)C2=O)cc1 (stereo not given),14,24,22,20,11,/
O=C1/C(=C\c2ccc([N+](=O)[O-])cc2)CCc2ccccc21,42,47*,21,33,37,36*
CCCN(CCC)C(=O)c1cc(-c2ccc3c(c2)OCO3)nc2ccccc12,42,45*,2,14,24,11
CCc1nnc(NC(=O)c2cc(-c3ccccn3)nc3ccc(Br)cc23)s1,7,83*,-2,-3,-4,-21
CC(=O)N1CCN(c2ccc(NC(=O)C(C)Oc3ccc(Cl)cc3Cl)cc2)CC1 (stereo not given),19,45*,21,-16,24,31*
COC(CNC(=O)CNC(=S)N(Cc1ccccc1)Cc1cccs1)OC,12,16,9,-9,-7,/
SMILES,tim23-1 inh,tim10-1 inh,NALP3 yeast inh,NALP1 inh,TIM10 inh,tim10-1 confirm
Cc1cccc(N2C(=O)CN(Cc3sccc3C)C2=S)c1,40,21,16,16,31,/
Cc1cc(OC(=O)c2cccc(Br)c2)c([N+](=O)[O-])c(=O)[nH]1,4,46*,3,20,7,-8
CCOc1ccc(-c2nc(CSCC(=O)NC3CCCc4ccccc43)c(C)o2)cc1 (stereo not given),36,40*,8,18,35,25
Cc1cccc(NC2=C(NCCO)C(=O)c3ccccc3C2=O)c1,34,42*,7,16,5,32*
Nc1nc(CCl)nc(Nc2ccccc2)n1,13,26,-3,5,15,/
Cc1cccc(-c2oc3ccccc3c2C#CCCO)c1,31,45*,23,20,30,11
O=C(CCN1C(=O)/C(=C/c2cccs2)SC1=S)N1CCCCC1,39,42*,24,17,24,12
Cc1cc(NCCC(C)C)n2nc(C)c(-c3ccccc3)c2n1,28,45*,-12,3,14,26
Oc1ccccc1-c1nc2c3ccccc3c3ccccc3c2[nH]1,/,/,/,9,/,/
COc1ccc(CN(C(=O)c2snc(C(N)=O)c2N)C(C(=O)NC2CCCC2)c2cc(OC)ccc2OC)cc1 (stereo not given),23,26,10,20,0,/
Cc1ccccc1Cc1c(C)nc2c(C(=O)N3CCN(Cc4ccc5c(c4)OCO5)CC3)cnn2c1C,31,22,11,/,23,/
COc1ccc(C(=O)NCCc2nc3cc([N+](=O)[O-])ccc3n2C)cc1,28,55*,24,20,34,38*
CC(=O)c1ccc(N2CCN(C(=S)NCc3ccco3)CC2)cc1,8,1,2,5,4,/
O=[N+]([O-])c1ccc(C(=S)N2CCN(c3ccc(F)cc3)CC2)cc1,35,43*,-8,17,21,26
CC(C)(C)n1nnnc1C(c1cccnc1)N(Cc1ccccc1)Cc1cccs1 (stereo not given),27,56*,5,-6,34,33*
Clc1ccc(OCCn2cnc3ccccc32)cc1,33,27,49,9,10,/
Cc1cc(C)n(-c2ccn(Cc3ccc(Cl)cc3Cl)c(=O)n2)n1,43,40*,-1,27,16,28
Cc1ccc(NS(=O)(=O)c2ccc3[nH]c(=O)sc3c2)cc1,17,-13,2,-6,-16,/
Cc1nn(C)c(C)c1NS(=O)(=O)c1ccc(Cl)s1,3,-11,-2,/,3,/
CC(=O)Nc1ccc(N2C(=O)c3cccc(NC(C)=O)c3C2=O)cc1,13,8,-1,11,-11,/
O=[N+]([O-])c1ccc(O)c(NC(=S)Nc2ccccc2)c1,35,48*,-24,0,38,27
Cc1ccccc1OCC(=O)N1N=C(c2cccnc2)CC1(O)C(F)(F)F (stereo not given),21,19,8,14,26,/
CCOc1ccc(NC(=O)CSCc2cnn(-c3ccccc3)c2-n2cccc2)cc1,29,44*,8,0,14,30*
